Calls of active or inactive are those of the source.

Sequence of NADPH oxidase 4 (Homo sapiens) (Q9NPH5 whole entry, looked up): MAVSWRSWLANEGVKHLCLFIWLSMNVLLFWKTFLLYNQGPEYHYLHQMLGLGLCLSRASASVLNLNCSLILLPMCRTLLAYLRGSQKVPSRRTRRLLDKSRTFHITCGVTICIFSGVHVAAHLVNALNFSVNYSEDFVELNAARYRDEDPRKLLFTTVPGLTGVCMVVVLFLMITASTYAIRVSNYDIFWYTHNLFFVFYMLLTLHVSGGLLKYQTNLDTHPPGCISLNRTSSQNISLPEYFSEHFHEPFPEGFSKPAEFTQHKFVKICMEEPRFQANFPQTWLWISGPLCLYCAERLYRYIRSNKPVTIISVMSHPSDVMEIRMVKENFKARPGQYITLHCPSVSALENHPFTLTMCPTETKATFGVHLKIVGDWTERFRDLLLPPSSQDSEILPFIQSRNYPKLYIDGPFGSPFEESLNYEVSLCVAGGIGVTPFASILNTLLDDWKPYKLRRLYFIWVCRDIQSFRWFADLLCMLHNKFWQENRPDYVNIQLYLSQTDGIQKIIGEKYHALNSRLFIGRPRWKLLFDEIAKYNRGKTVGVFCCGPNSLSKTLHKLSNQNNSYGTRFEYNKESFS

One assay concerns the target NADPH oxidase 4 (Homo sapiens) (UniProt Q9NPH5). Nature of the assay: NOX4-dependent H2O2 signal modulators, primary screen, NOX inhibitor project, cell-based, HEK293-NOX4, tetracycline-induced, Amplex Red fluorescence (AID 1160). The note with it: 45 min, higher = more signal, called active from +8 up or from −8 down.
As to `C=CC[C@@H]1C=C[C@H](ON=C[C@@H](NS(=O)(=O)c2ccc(C)cc2)[C@H](C)C=CCC(=O)OC)[C@@H](CO)O1`, the z-score is 0.118 (inactive).

`COC(=O)[C@H](C)NC(=O)CCC1CC(OC(=O)NCCc2ccc(F)cc2)CC2(CCCC(COC(=O)NCCOc3ccccc3)O2)O1` (stereo partly drawn): the z-score was 0.622 (inactive).

For the molecule `CO[C@@H]1COC(=O)[C@H](COCc2ccccc2)NC(=O)CC=C[C@@H](C)[C@H](OC)COC(=O)[C@@H](C)NC(=O)CC=C[C@H]1C`, the z-score is 0.773 (inactive).

Turning to `CC(CCC(=O)OC[C@H]1O[C@H](C#Cc2ccccc2)C=C[C@@H]1Oc1ccc(C)cc1)=NOC[C@@H](C)[C@H](OCc1ccccc1)C(C)C`, the z-score was 1.16 (inactive).

On to `COC(=O)[C@H](C)NC(=O)CC=C[C@@H](C)[C@@H]1C=C[C@H](O)[C@@H](CO)O1`, for which the z-score was 0.62 (inactive).

In the case of `C=CC[C@@H]1C=C[C@H](ON=C(C)CCN2CCCc3nc(C)c(C)cc32)[C@@H](CO)O1`, the z-score is -0.0344 (inactive).

`O=C1C=C[C@@H](O)[C@@H]2[C@@H]3C(=O)N(Cc4ccccc4)C(=O)[C@@H]3CC[C@@H]12`: the z-score is 0.553 (inactive).

The target of the next assay is NADPH oxidase 5 (Homo sapiens) (UniProt Q96PH1). Nature of the assay: NOX5-dependent H2O2 signal modulators, primary screen, NOX inhibitor project, cell-based, HEK293-NOX5, Amplex Red fluorescence (AID 1161). The note with it: HEK293-NOX5, ionomycin, 45 min, higher = more signal.
Sequence of NADPH oxidase 5 (Homo sapiens) (Q96PH1 whole entry, looked up): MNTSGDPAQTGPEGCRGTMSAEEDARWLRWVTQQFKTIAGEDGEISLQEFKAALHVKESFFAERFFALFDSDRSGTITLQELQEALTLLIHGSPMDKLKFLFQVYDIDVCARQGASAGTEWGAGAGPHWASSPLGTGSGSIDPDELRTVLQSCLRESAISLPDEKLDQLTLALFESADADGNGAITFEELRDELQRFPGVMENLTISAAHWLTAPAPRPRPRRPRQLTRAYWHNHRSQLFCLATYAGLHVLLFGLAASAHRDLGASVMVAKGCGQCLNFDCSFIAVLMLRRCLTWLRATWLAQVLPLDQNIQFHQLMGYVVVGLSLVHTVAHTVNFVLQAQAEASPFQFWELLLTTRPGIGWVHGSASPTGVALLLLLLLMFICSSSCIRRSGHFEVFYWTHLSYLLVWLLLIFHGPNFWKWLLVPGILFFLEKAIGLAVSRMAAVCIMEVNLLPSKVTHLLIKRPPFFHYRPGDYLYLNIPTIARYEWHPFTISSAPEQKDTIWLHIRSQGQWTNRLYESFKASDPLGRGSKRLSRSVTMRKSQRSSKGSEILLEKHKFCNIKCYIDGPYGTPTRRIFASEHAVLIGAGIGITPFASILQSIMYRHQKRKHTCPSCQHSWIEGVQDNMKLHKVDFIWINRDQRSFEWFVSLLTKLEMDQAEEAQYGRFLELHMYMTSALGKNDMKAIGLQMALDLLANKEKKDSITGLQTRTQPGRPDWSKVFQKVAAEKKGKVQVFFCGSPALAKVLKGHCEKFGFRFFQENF
Regarding `CON=C(C)CCC(=O)OC[C@H]1O[C@H](C#Cc2ccccc2)C=C[C@@H]1Oc1ccc(C)cc1`, the z-score is -0.0339.

Turning to `CC(C)(C)N1C(=O)[C@H]2[C@H]3[C@H](O)[C@H](O)CC(=NOC[C@@H](O)COCc4ccco4)[C@@H]3CC[C@H]2C1=O`, the z-score is -0.279.

In turn, `CO[C@@H]1[C@H](O)CO[C@H]1C=Cc1ccccc1` returned a z-score of 1.23.

Consider `CCN1C(=O)[C@H]2[C@H]3[C@H](O)[C@H](O)CC(=NOCC[C@@H]4C=C[C@H](OC(C)=O)[C@@H](COC(C)=O)O4)[C@@H]3CC[C@H]2C1=O`, for which the z-score came out at 0.859.

As to `CO[C@@H](C1CCCCC1)[C@@H](C)[C@H](OCc1cccc(Br)c1)[C@@H](C)CO`, the z-score was -2.45.

`CCOC(=O)CCN1C(=O)[C@H]2[C@H]3[C@H](O)[C@H](O)CC(=NOCC(C)C)[C@@H]3CC[C@H]2C1=O` gave a z-score of 0.295.

With `CCOC(=O)CCN1C(=O)[C@H]2[C@H]3[C@H](O)[C@H](O)CC(=NO[C@@H]4O[C@H](CO)[C@@H](O)[C@H](O)[C@H]4O)[C@@H]3CC[C@H]2C1=O`, the z-score was -2.16.

On to `CO[C@H]1COC(=O)CC=C[C@@H](C)COC(=O)[C@H]2CCCN2C(=O)CC=C[C@H]1C`, for which the z-score came out at 0.364.

`CCOC(=O)[C@H](Cc1ccccc1)NC(=O)CCC1CC(OC(=O)NCc2cccc3ccccc23)CC2(CCCC(COC(=O)NCCc3ccccc3OC)O2)O1` (stereo partly drawn) showed a z-score of 1.06.

As to `Cc1ccc(S(=O)(=O)N[C@@H]2COC(=O)CC=C[C@@H](C)[C@H](NS(=O)(=O)c3ccc(C)cc3)COC(=O)[C@H](C)NC(=O)CC=C[C@H]2C)cc1`, the z-score is -0.545.

In the case of `CCN1C(=O)[C@H]2[C@H]3[C@H](O)[C@H](O)CC(=NOCC=C(C)CCC=C(C)C)[C@@H]3CC[C@H]2C1=O`, the z-score was -1.06.

As to `O=C1[C@H]2[C@H]3[C@H](O)[C@H](O)CC(=NOC[C@@H](O)COCc4ccco4)[C@@H]3CC[C@H]2C(=O)N1Cc1ccccc1`, the z-score was -0.858.

For the molecule `O=C1[C@H]2CCn3c(=O)n(-c4ccccc4)c(=O)n3[C@H]2[C@H](O)[C@@H]2O[C@H]12`, the z-score turned out to be 0.423.

Turning to `CON=C[C@@H](OC)[C@H](C)C=CCC(=O)OC`, the z-score is -0.945.

With `CC(C)=CCCC(C)=CCON=C1C[C@@H](O)[C@@H](O)[C@@H]2[C@@H]3C(=O)N(Cc4ccc5c(c4)OCO5)C(=O)[C@@H]3CC[C@@H]12`, the z-score is -2.6.

Regarding `CC(=O)OC[C@H]1O[C@H](CC=NO[C@@H](C)c2cc(-c3c(C)cc(C)cc3C)no2)C=C[C@@H]1OC(C)=O`, the z-score was -2.99.

With `COc1ccc(-c2cnnc(CCCn3ccnc3-c3ccccc3)n2)cc1`, the z-score is -1.2.

Consider `O=C1C2=CC[C@H]3C(=O)N(c4ccc(F)cc4F)C(=O)[C@H]3[C@H]2[C@H](O)[C@@H]2O[C@H]12`, for which the z-score was -0.191.

`COC(=O)CC=C[C@@H](C)[C@@H](C=NOC[C@@H](O)COCc1ccco1)OC` came in with a z-score of 0.403.

Regarding `COC(=O)[C@H](C)NC(=O)CCC1CC(OC(=O)NCc2cccc3ccccc23)CC2(CCCC(COC(=O)NCCCN3CCCC3=O)O2)O1` (stereo partly drawn), the z-score was -0.075.

Consider `CCOC(=O)[C@H](CC(C)C)NC(=O)CCC1CC(OC(=O)NCc2ccc3c(c2)OCO3)CC2(CCCC(COC(=O)NCCc3ccccc3OC)O2)O1` (stereo partly drawn), for which the z-score turned out to be 1.24.

Consider `CO[C@@H](C(C)C)[C@@H](C)C1OC(=O)CC1O` (stereo partly drawn), for which the z-score is 0.368.

Turning to `Cc1ccc(C(C)C)n1C(=O)OC(C)(C)C`, the z-score is 0.674.

The molecule `CCOC(=O)[C@H](Cc1ccccc1)NC(=O)CCC1CC(OC(=O)NCc2ccc3c(c2)OCO3)CC2(CCCC(COC(=O)NCCOc3ccccc3)O2)O1` (stereo partly drawn) showed a z-score of 0.653.

Turning to `CSCC[C@@H]1NC(=O)CC=C[C@@H](C)COC(=O)[C@H](C)COC1=O`, the z-score was 0.515.

The molecule `CO[C@H]1COC(=O)CCC[C@H](C)[C@@H](OC)COC(=O)CC=C[C@@H]1C` registered a z-score of 0.344.

`CC(C)[C@@H](OCc1ccccc1)[C@H](C)C=NO[C@@H](C)c1cn([C@H](CO)Cc2ccccc2)nn1`: the z-score was -0.543.

In turn, `CCN1C(=O)[C@H]2[C@@H]3C(=CC[C@H]2C1=O)C(=O)[C@H]1O[C@H]1[C@H]3O` displayed a z-score of 0.121.

For `CC(C)=CCCC(C)=CCON=C1C[C@@H](O)[C@@H](O)[C@@H]2[C@@H]3C(=O)N(C4CCCCC4)C(=O)[C@@H]3CC[C@H]12`, the z-score is -4.91.

For the molecule `C=CC[C@@H]1C=C[C@H](ON=C[C@@H](NS(=O)(=O)c2ccc(C)cc2)[C@H](C)C=CCC(=O)OC)[C@@H](CO)O1`, the z-score was -0.286.

`COC(=O)[C@H](C)NC(=O)CCC1CC(OC(=O)NCCc2ccc(F)cc2)CC2(CCCC(COC(=O)NCCOc3ccccc3)O2)O1` (stereo partly drawn) displayed a z-score of 0.382.

As to `CO[C@@H]1COC(=O)[C@H](COCc2ccccc2)NC(=O)CC=C[C@@H](C)[C@H](OC)COC(=O)[C@@H](C)NC(=O)CC=C[C@H]1C`, the z-score came to 0.436.

Regarding `CC(CCC(=O)OC[C@H]1O[C@H](C#Cc2ccccc2)C=C[C@@H]1Oc1ccc(C)cc1)=NOC[C@@H](C)[C@H](OCc1ccccc1)C(C)C`, the z-score was found to be 0.919.

Consider `COC(=O)[C@H](C)NC(=O)CC=C[C@@H](C)[C@@H]1C=C[C@H](O)[C@@H](CO)O1`, for which the z-score is -0.231.

Regarding `C=CC[C@@H]1C=C[C@H](ON=C(C)CCN2CCCc3nc(C)c(C)cc32)[C@@H](CO)O1`, the z-score was -0.473.

As to `O=C1C=C[C@@H](O)[C@@H]2[C@@H]3C(=O)N(Cc4ccccc4)C(=O)[C@@H]3CC[C@@H]12`, the z-score was 0.455.

Source of the values: PubChem BioAssay.
